13 compounds from PubChem BioAssay can be followed below.

A short description of experiment [1]: E. coli DRC41 culture turbidity changes, primary screen, E. coli filamentation inducer project, strain DRC41, OD650, 48 h (AID 1152).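 Note: E. coli MC1000 strain DRC41 lacking acrAB efflux pump and sulA.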 Conditions: E. coli DRC41 (acrAB sulA), higher = more signal, called active from +8 up or from −8 down.
A short description of experiment [2]: small-molecule binders of probe aLefty1, primary screen, biochemical, small-molecule microarray, 635/667 nm fluorescence (AID 1153).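 Note: score merges spot fluorescence with signal-to-noise ratio from the scanned slide images.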 Conditions: higher = more signal.
A short description of experiment [3]: PSAC antagonists in infected red cells, primary screen, cell-based, P. falciparum Indochina, OD700, 1 h (AID 1154). Conditions: P. falciparum Indochina infected RBC osmotic lysis, higher = more signal, called active from +8 up or from −8 down.
Experiment [4] is described as follows: PSAC antagonists in infected red cells, primary screen, cell-based, P. falciparum Indochina, OD700, 2 h (AID 1155).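 Note: lysis reports solute entry through the parasite surface anion channel PSAC; channel blockers reduce lysis of infected cells.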 Conditions: P. falciparum Indochina infected erythrocytes, osmotic lysis OD700; higher = more signal, called active from +8 up or from −8 down.
The nature of experiment [5]: osmotic lysis modulators in infected erythrocytes, primary screen, PSAC antagonist project, cell-based, P. falciparum Indochina, OD700, 3 h (AID 1156). Conditions: higher = more signal, called active from +8 up or from −8 down.
The nature of experiment [6]: PSAC antagonists in infected red cells, primary screen, cell-based, P. falciparum Indochina, OD700, 18 h (AID 1157). Conditions: P. falciparum Indochina infected erythrocytes, osmotic lysis OD700, 18 h; higher = more signal, called active from +8 up or from −8 down.
The nature of experiment [7]: modulators of S6 phosphorylation in cells, primary screen, cell-based, A549, cytoblot, luminescence, serum-stimulated (AID 1158).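 Note: serum-stimulated A549 lung adenocarcinoma cells; signal is phosphorylated S6 detected by cytoblot immunostaining with HRP secondary.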 Conditions: A549 phospho-S6 cytoblot, 5 h, higher = more signal.
In experiment [8] the target is NADPH oxidase 2 (Homo sapiens) (UniProt P04839). The experiment can be described thus: NOX2-dependent H2O2 signal modulators, primary screen, NOX inhibitor project, cell-based, HEK293-NOX2, PMA-stimulated, Amplex Red fluorescence (AID 1159). Note: test concentration not given here. Conditions: 45 min, higher = more signal, called active from +8 up or from −8 down.
The target of experiment [9] is NADPH oxidase 4 (Homo sapiens) (UniProt Q9NPH5). The experiment is described as follows: NOX4-dependent H2O2 signal modulators, primary screen, NOX inhibitor project, cell-based, HEK293-NOX4, tetracycline-induced, Amplex Red fluorescence (AID 1160). Conditions: 45 min, higher = more signal, called active from +8 up or from −8 down.
The target in experiment [10] is NADPH oxidase 5 (Homo sapiens) (UniProt Q96PH1). The experiment is described as follows: NOX5-dependent H2O2 signal modulators, primary screen, NOX inhibitor project, cell-based, HEK293-NOX5, Amplex Red fluorescence (AID 1161). Conditions: HEK293-NOX5, ionomycin, 45 min, higher = more signal.

The structures appear in SMILES notation. Active and inactive are the calls of the source.

NADPH oxidase 4 (Homo sapiens), sequence (Q9NPH5 whole entry, looked up): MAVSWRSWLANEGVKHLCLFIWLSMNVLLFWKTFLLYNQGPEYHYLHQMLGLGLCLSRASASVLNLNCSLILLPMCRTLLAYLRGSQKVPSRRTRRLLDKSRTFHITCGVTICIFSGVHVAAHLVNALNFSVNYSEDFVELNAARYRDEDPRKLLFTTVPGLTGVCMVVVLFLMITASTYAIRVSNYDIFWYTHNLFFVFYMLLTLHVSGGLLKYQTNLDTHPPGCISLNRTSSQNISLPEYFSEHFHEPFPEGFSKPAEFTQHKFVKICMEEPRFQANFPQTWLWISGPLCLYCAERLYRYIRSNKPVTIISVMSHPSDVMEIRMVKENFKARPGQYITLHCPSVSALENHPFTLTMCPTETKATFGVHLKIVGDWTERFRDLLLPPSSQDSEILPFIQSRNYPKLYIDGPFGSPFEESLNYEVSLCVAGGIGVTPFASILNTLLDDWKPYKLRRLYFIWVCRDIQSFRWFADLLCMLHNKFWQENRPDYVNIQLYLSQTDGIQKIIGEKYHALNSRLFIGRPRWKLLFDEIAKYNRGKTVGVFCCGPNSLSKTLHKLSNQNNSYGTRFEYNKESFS
NADPH oxidase 5 (Homo sapiens), sequence (Q96PH1 whole entry, looked up): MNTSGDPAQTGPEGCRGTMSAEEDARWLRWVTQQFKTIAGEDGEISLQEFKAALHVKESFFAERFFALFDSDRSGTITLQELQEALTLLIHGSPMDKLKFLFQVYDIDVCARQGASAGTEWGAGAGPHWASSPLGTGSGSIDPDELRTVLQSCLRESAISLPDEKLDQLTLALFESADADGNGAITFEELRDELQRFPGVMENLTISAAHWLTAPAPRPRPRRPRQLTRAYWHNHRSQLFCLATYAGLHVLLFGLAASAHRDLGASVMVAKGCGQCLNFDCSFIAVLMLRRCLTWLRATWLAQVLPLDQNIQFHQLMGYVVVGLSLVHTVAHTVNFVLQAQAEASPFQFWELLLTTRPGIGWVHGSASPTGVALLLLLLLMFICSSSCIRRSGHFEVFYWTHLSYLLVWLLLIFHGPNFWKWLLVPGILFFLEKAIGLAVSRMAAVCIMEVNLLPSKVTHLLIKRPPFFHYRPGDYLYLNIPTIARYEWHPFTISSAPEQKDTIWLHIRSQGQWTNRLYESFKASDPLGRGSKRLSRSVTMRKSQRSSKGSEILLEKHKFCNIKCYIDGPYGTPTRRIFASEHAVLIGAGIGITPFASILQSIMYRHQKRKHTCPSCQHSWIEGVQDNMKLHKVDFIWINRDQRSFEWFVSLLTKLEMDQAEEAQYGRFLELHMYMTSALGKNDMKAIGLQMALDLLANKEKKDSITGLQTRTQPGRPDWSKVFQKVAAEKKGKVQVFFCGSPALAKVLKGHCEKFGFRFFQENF
NADPH oxidase 2 (Homo sapiens), sequence (P04839 whole entry, looked up): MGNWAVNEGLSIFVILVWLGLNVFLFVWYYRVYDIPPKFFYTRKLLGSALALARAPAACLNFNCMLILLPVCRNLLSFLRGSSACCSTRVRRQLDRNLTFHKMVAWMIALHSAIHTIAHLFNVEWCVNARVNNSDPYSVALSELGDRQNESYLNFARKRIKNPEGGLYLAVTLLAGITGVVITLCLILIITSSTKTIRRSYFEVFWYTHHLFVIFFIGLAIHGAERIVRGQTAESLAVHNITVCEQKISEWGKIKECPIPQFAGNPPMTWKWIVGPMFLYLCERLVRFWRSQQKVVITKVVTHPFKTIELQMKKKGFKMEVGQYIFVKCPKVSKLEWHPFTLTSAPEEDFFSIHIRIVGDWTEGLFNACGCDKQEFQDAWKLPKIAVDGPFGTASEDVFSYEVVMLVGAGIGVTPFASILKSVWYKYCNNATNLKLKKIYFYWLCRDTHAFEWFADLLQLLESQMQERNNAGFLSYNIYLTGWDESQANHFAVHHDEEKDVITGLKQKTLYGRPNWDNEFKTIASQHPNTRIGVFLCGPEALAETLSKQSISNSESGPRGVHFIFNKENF

Regarding `O=C1C2C=CC(C(O)c3ccccc3)N(n3cnnc3)C2C(=O)N1Cc1ccccc1` (stereo not given), the z-score was -0.678 (inactive) in experiment [1]; 1.23 (inactive) in [3]; -0.137 (inactive) in experiment [4]; -0.138 (inactive) in [5]; -1.55 (inactive) in experiment [6]; 0.591 in experiment [7]. Besides, the z-score in [8] was 0.569 (inactive); in [9], -0.323 (inactive); in [10], -0.324. The composite z-score in experiment [2] was 0.3.
For `CCCCCCc1nc(C2CC2)c(C)c2c1[Si](C(C)C)(C(C)C)OC2`, the z-score in [1] is 2.16 (inactive); in [3], 2.89 (inactive); in experiment [4], 0.176 (inactive); in [5], -0.162 (inactive); in experiment [6] it was 0.0166 (inactive); in [7], 3.38. In addition, the z-score was -0.579 (inactive) in experiment [8], -0.404 (inactive) in experiment [9] and -1.38 in experiment [10]. Also, the composite z-score in [2] is -0.196.
Regarding `CCN1C(C)=C(C(=O)OC)[C@@H](c2ccccc2)N2C(=O)[C@@]3(C(=O)OC)O[C@@]12[C@@H]1C(=O)N(C)C(=O)[C@@H]13`, the z-score in experiment [1] is -0.871 (inactive); in [3], 0.339 (inactive); in experiment [4], -1.13 (inactive); in [5] it was 0.0125 (inactive); in experiment [6], -1.65 (inactive); in [7] it was 0.629. Further, the results for the z-score in [8], in experiment [9] and in experiment [10] were 1.52 (inactive), -1.65 (inactive) and -0.267, respectively. The composite z-score in experiment [2] was -0.0954.
Turning to `CC1=C([C@H](O)CCc2ccccc2)[C@H](CO)[C@@H]2C(=O)N(Cc3ccccc3)C(=O)[C@@H]2C1`, the z-score was 1.85 (inactive) in [1]; 5.86 (inactive) in experiment [3]; 0.759 (inactive) in experiment [4]; 0.695 (inactive) in [5]; 0.5 (inactive) in experiment [6]; 0.663 in [7]. Moreover, the z-score in experiment [8] was -0.0572 (inactive); in experiment [9], 0.16 (inactive); in experiment [10], -0.798. Besides, the composite z-score in experiment [2] is -0.147.
Regarding `O=C1OCCC=C[C@H]2OC34C=CCN(Cc5ccccc5)C(=O)[C@H]3N(CCO)C(=O)[C@@H]4C12` (stereo not given in full), the z-score in experiment [1] was 2.51 (inactive); in experiment [3] it was 1.07 (inactive); in experiment [4], -0.436 (inactive); in [5], -0.769 (inactive); in experiment [6], -0.8 (inactive); in [7], 1.82. For the same compound, the z-score in experiment [8] is 0.681 (inactive); in [9] it was -0.573 (inactive); in experiment [10], 0.869. Moreover, the composite z-score in experiment [2] was -0.133.
Regarding `C=C(CCCC)C(=O)CC[C@@H](OC(C)=O)c1ccccc1OCCO`, the z-score was 0.377 (inactive) in experiment [1]; 4.13 (inactive) in [3]; 0.663 (inactive) in experiment [4]; -0.566 (inactive) in [5]; 0.7 (inactive) in [6]; -0.0442 in experiment [7]. Moreover, the z-score in [8] was 0.356 (inactive); in [9], -0.852 (inactive); in experiment [10] it was -1.68. Also, the composite z-score in experiment [2] was -0.145.
In the case of `CCCCCCc1nc(-c2cc(C)c(OC)c(C)c2)cc2c1[Si](C(C)C)(C(C)C)O[C@H]2c1ccccc1`, the z-score is -0.548 (inactive) in experiment [1]; 1.31 (inactive) in [3]; -0.0446 (inactive) in experiment [4]; 1.06 (inactive) in experiment [5]; 0.0157 (inactive) in [6]; 0.561 in experiment [7]. For the same compound, the z-score was -0.313 (inactive) in experiment [8], -1.16 (inactive) in experiment [9] and -2.07 in [10]. The composite z-score in experiment [2] is -0.0989.
For the compound `COc1cc2c(cc1OC)CN(C(=O)[C@H]1[C@@H]3C(=O)O[C@@H](c4ccccc4)[C@@H](c4ccccc4)N3[C@@H](c3ccc(O)cc3)[C@]13C(=O)Nc1ccc(C#CC4(O)CCCCCC4)cc13)CC2`, the z-score in [1] was -0.287 (inactive); in experiment [3] it was 0.621 (inactive); in experiment [4], 1.23 (inactive); in experiment [5] it was 0.89 (inactive); in experiment [6] it was 0.737 (inactive); in experiment [7], 0.48. In addition, the z-score in experiment [8] is 1.79 (inactive); in [9], -0.239 (inactive); in experiment [10] it was 1.02. For the same compound, the composite z-score in experiment [2] is 1.76.
Turning to `C=C[C@H](OC)[C@@H](OC(=O)Nc1ccc(SC)cc1)c1ccc(OC)c(O)c1`, the z-score is 2 (inactive) in experiment [1]; 18.9 (active) in experiment [3]; 2.11 (inactive) in [4]; -0.454 (inactive) in experiment [5]; -1.02 (inactive) in experiment [6]; 0.738 in experiment [7]. For the same compound, the z-score in experiment [8] was -2.57 (inactive); in experiment [9], -1.35 (inactive); in experiment [10], -0.943. This compound displayed a composite z-score in experiment [2] of 0.0004.
In the case of `CCCC[C@H]1OB(O)C[C@H]2C1=C(COC)C[C@H]1C(=O)N(Cc3ccccc3)C(=O)[C@H]12`, the z-score was 2.78 (inactive) in experiment [1]; 1.14 (inactive) in [3]; -1.1 (inactive) in experiment [4]; 0.223 (inactive) in experiment [5]; -2 (inactive) in [6]; 0.932 in experiment [7]. The values for the z-score in experiment [8], in experiment [9] and in [10] were 0.034 (inactive), 0.811 (inactive) and 1.37, respectively. In addition, the composite z-score in experiment [2] is -0.0969.
On to `C=C(CCCC)/C(=C/C[C@@H](OC(=O)c1ccncc1)c1cccc(OCCO)c1)c1cc(C(=O)OC)ccc1OC`, for which the z-score in [1] is 1.37 (inactive); in experiment [3], 21 (active); in experiment [4], 3.89 (inactive); in [5] it was 2.48 (inactive); in experiment [6], 1.26 (inactive); in experiment [7], -0.365. Further, the z-score in experiment [8] was 1.33 (inactive); in [9], 1.62 (inactive); in experiment [10], -0.975. In [2], this compound came in with a composite z-score of 0.0371.
As for `CO[C@H]1COC(=O)[C@H](C)NC(=O)CC=C[C@@H](C)[C@H](NS(=O)(=O)c2ccc(C)cc2)COC(=O)[C@@H](OCc2ccccc2)C=C[C@@H]1C`, the z-score is 0.117 (inactive) in experiment [1]; 0.655 (inactive) in experiment [3]; 0.637 (inactive) in experiment [4]; 0.416 (inactive) in [5]; -0.14 (inactive) in experiment [6]; 0.215 in experiment [7]. Further, the z-score in experiment [8] was 1.4 (inactive); in [9], 0.815 (inactive); in experiment [10], 0.2. For the same compound, the composite z-score in experiment [2] was -0.303.
For the compound `COC(=O)C[C@H]1O[C@]2(C(=O)N(C)c3ccccc32)[C@@H](C)[C@@H]1[Si](C)(C)c1ccc(OC)cc1`, the z-score in experiment [1] was 2.42 (inactive); in [3] it was 2.79 (inactive); in experiment [4], -1.17 (inactive); in experiment [5], -0.168 (inactive); in experiment [6], -2.34 (inactive); in experiment [7], 1.11. The z-score in [8] was 0.0822 (inactive); in [9], 0.345 (inactive); in experiment [10], -0.451. The composite z-score in experiment [2] is -0.139.
